In general, inhibition refers to the relative decrease from the control value, in per cent.

The whole screen tested about 220,000 compounds, of which about 830 (0.38%) were called active.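 The calls were made as follows: active = compound inhibiting the enzyme by more than half at any dose during confirmatory dose-response retesting; inconclusive = strong single-dose inhibitors picked by rank but not retested; inactive = the rest.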 The list is a sample of the results. Results with a measured potency or affinity are listed apart.

This experiment deals with Leucine aminopeptidase (Plasmodium falciparum (isolate 3D7)) (UniProt Q8IL11). As to the kind of experiment: P. falciparum M17LAP inhibitors, primary screen, biochemical, fluorogenic H-Leu-NHMec substrate, 1536-well (AID 1619).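 Also: plate controls were full reaction with DMSO carrier for no effect and no enzyme background for full effect.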 The note with it: recombinant M17LAP, H-Leu-NHMec fluorogenic kinetic assay; at 30 µM; hits give high values.
Sequence of Leucine aminopeptidase (Plasmodium falciparum (isolate 3D7)) (Q8IL11 whole entry, looked up): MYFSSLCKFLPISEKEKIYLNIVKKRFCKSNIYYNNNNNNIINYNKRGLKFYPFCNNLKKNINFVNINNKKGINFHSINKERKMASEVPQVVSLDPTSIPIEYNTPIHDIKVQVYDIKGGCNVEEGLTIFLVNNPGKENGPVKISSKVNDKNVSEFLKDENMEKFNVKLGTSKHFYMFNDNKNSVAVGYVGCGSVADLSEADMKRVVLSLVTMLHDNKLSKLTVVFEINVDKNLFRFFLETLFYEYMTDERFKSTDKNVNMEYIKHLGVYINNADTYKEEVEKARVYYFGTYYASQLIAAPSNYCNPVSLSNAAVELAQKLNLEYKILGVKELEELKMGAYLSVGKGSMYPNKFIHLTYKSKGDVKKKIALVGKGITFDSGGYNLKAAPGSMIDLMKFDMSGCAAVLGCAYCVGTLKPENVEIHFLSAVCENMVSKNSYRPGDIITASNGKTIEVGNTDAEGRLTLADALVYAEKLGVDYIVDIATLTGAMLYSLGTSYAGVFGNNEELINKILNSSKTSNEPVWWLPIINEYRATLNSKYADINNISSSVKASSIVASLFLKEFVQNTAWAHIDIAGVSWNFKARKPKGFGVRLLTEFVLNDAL
On to `COC(=O)c1cc(C#N)c(NCc2ccccc2)nc1C`, for which the inhibition was -1.82% (inactive).

As to `Cc1nn(C)cc1CN(C)C(=O)c1cc(COc2ccc(F)cc2F)on1`, the inhibition is -16.1% (inactive).

Take `O=C1OCC2OC(O)C(O)C(O)C2OC(=O)c2cc(O)c(O)c(O)c2-c2c(O)c(O)c3oc(=O)c4c(c(O)c(O)c5oc(=O)c2c3c54)-c2c1cc(O)c(O)c2O` (stereo not drawn): the inhibition was 20.8% (inactive).

Turning to `COc1cccc(NC(=O)Cn2c(=O)n(CCC(=O)NCc3ccco3)c(=O)c3ccccc32)c1`, the inhibition is -7.32% (inactive).

`CCn1c(N2CCN(CC(=O)c3c(C)n(C)c4ccccc34)CC2)nc2c1c(=O)[nH]c(=O)n2C`: the inhibition is 16.3% (inactive).

For the compound `CN(Cc1nc(Cc2ccccc2F)no1)CC1(N2CCOCC2)CCCCC1`, the inhibition was -3.08% (inactive).

For the compound `CN(Cc1cc2ccccc2[nH]c1=O)C(=O)COc1ccccc1`, the inhibition is -2.37% (inactive).

For the compound `O=C1C2CC=C(Cl)CC2C(=O)N1CCc1ccccc1` (stereo not drawn), the inhibition was 51.8% (inactive).

On to `O=C1C2CC=C(Cl)CC2C(=O)N1CCC[n+]1ccccc1` (stereo not drawn), for which the inhibition is -3.64% (inactive).

On to `CCOC(=O)N1CCN(C(c2ccc(F)cc2)c2sc3nc(C)nn3c2O)CC1` (stereo not drawn), for which the inhibition is -1.83% (inactive).

On to `C=CCO/N=C(\C)c1c(O)c(C)c(-c2ccccc2)n(-c2ccccc2)c1=O`, for which the inhibition is 54% (inactive).

For `CC(=O)c1c(O)c(C)c(-c2ccccc2)n(-c2ccccc2)c1=O`, the inhibition is 31.5% (inactive).

On to `C/C(=N/O)c1c(O)c(C)c(-c2ccccc2)n(-c2ccccc2)c1=O`, for which the inhibition is 46.8% (inactive).

As for `CCO/N=C(/C)c1c(O)c(C)c(-c2ccccc2)n(-c2ccccc2)c1=O`, the inhibition was 45.5% (inactive).

`COc1cc(/C=N/NC(=O)c2sc(N)c(C#N)c2C)ccc1O`: the inhibition is 3.64% (inactive).

Consider `COc1ccc(Cn2c(SC)nc3ccccc32)cc1[N+](=O)[O-]`, for which the inhibition was -7.5% (inactive).

Take `CCCn1nnc(NC(=O)c2ccc(Br)cc2)n1`: the inhibition is -4.35% (inactive).

For the compound `Cc1ccsc1/C=N/NC(=O)CSCc1ccc(Cl)cc1`, the inhibition is 3.08% (inactive).

Turning to `Cc1cc(C)c(S(=O)(=O)Nc2c(C)[nH]c(=O)[nH]c2=O)c(C)c1`, the inhibition was -3% (inactive).

Take `Cc1cccc2cc(CN(Cc3ccc(F)cc3)C(=O)N3CCOCC3)c(=O)[nH]c12`: the inhibition is 6.9% (inactive).

`O=C(Cc1cccs1)Nc1nnc(SCC(=O)N2CCCCC2)s1`: the inhibition was 4.31% (inactive).

Take `COc1ccccc1Nc1nnc(SCC(=O)N2CCCC2)s1`: the inhibition was 28.9% (inactive).

As for `CN1/C(=C\C(=O)CSc2nnc(NCc3ccccc3)s2)C(C)(C)c2ccccc21`, the inhibition was -5.09% (inactive).

`CN1/C(=C\C(=O)CSc2nnc(N)s2)C(C)(C)c2ccccc21`: the inhibition is 30.2% (inactive).

As to `CC1CCCC(C)N1C(=O)CSc1nnc(NC(=O)c2cccs2)s1` (stereo not drawn), the inhibition was 35.8% (inactive).

Take `COc1cccc(Nc2nnc(SCC(=O)N3CCOCC3)s2)c1`: the inhibition is 31.6% (inactive).

Regarding `COc1ccc(NC(=O)COC(=O)C2=COCCO2)cc1OC`, the inhibition was -5.64% (inactive).

Consider `O=C(CN1CCCCC1)NC(=O)NCc1ccccc1`, for which the inhibition is -1.39% (inactive).

Turning to `C=CCNC(=O)C(=O)c1cccn1-c1ccsc1C(=O)OC`, the inhibition was 1.96% (inactive).

As for `CCOP(=O)(OCC)C(Nc1cccc([N+](=O)[O-])c1)c1ccccc1` (stereo not drawn), the inhibition was -1.19% (inactive).

With `CC(C)CSc1nnc2[nH]c(=O)cc(N)n12`, the inhibition was -1.75% (inactive).

Consider `CCOC(=O)c1oc2cc(O)ccc2c(=O)c1-c1ccc(OC)cc1`, for which the inhibition was 14.6% (inactive).

For the compound `Fc1c(F)c(F)c(N/N=C/c2c[nH]c3ccccc23)c(F)c1F`, the inhibition is -1.25% (inactive).

Regarding `COC(=O)N/N=C/c1c[nH]c2ccccc12`, the inhibition is 14.5% (inactive).

As for `COc1cccc(NC(=O)Nc2nnc(CC(=O)NCc3ccccc3)s2)c1`, the inhibition was 8.42% (inactive).

Consider `COc1ccc(NC(=O)CSc2ncc(-c3ccc(F)cc3)n2Cc2ccco2)cc1`, for which the inhibition was -16.2% (inactive).

`CCCOC(=O)c1c(NC(=O)C2CCCO2)sc(C(=O)OC)c1C` (stereo not drawn): the inhibition was 8.59% (inactive).

For `CC1CCCCN1C(=O)CSc1nc(-c2ccccc2)cn1N` (stereo not drawn), the inhibition is 14.6% (inactive).

As to `O=C(CSc1nc(O)cc(=O)n1-c1ccccc1)Nc1ccccn1`, the inhibition was 14.8% (inactive).

For `COc1ccc(-c2ccnc(SCC(=O)Nc3ccccn3)n2)cc1`, the inhibition was 7.81% (inactive).

For `Cc1cc(-c2ccccc2)nc(SCC(=O)N2CCCC2)n1`, the inhibition is 1.7% (inactive).

Consider `O=C(N1CCC(O)(c2cccnc2)CC1)C12CC3CC(CC(C3)C1)C2`, for which the inhibition is 3.02% (inactive).

With `Cc1oc(C(C)(C)C)cc1C(N)=O`, the inhibition was 5.9% (inactive).

With `Cc1c(N(C(=O)CNC(=O)c2ccccc2)C2(C(=O)NC3CCCCC3)CCCCC2)c(=O)n(-c2ccccc2)n1C`, the inhibition was -1.39% (inactive).

In the case of `Clc1ccc(Nc2ccc(-n3ccnc3)nn2)cc1Cl`, the inhibition is 2.24% (inactive).

On to `Cc1cc(C(=O)NCc2cccs2)n(-c2ccccc2)n1`, for which the inhibition is -1.13% (inactive).

For the compound `COc1ccccc1NC(=S)NC(=O)c1c(-c2ccccc2Cl)noc1C`, the inhibition was -2.71% (inactive).

In the case of `CC(C)NC(=O)/C(C#N)=C\c1ccc(N(C)C)o1`, the inhibition was 38% (inactive).

On to `CC(C)NC(=O)/C(C#N)=C/c1ccc(N(C)C)o1`, for which the inhibition was 48.4% (inactive).

As to `Cc1nn(CC(=O)N2CC(=O)Nc3ccccc32)c(C)c1[N+](=O)[O-]`, the inhibition is 1.29% (inactive).

Consider `CCOC(=O)c1sc(NC(=S)NC(=O)C2CCCC2)cc1C`, for which the inhibition was -3.81% (inactive).

For `O=C(O)C1CCCN(S(=O)(=O)c2ccc(Br)s2)C1` (stereo not drawn), the inhibition was -0.9% (inactive).

As to `O=C(O)/C=C/c1cn(Cc2ccccc2)nc1-c1ccccc1`, the inhibition is 22.2% (inactive).

`Cc1ccc(-c2nn(Cc3ccccc3)cc2/C=C/C(=O)O)cc1`: the inhibition is 38.8% (inactive).

Turning to `O=C(O)/C=C\C(=O)Nc1ccc(Oc2ccccc2)cc1`, the inhibition is 15% (inactive).

Turning to `O=C(O)/C=C/C(=O)Nc1ccc(Oc2ccccc2)cc1`, the inhibition is -0.33% (inactive).

Consider `CCS(=O)(=O)N1CCC(C(=O)NCc2ccc(OC)cc2)CC1`, for which the inhibition is 5.05% (inactive).

As to `NC(=O)C1CCN(c2nc(-c3ccccc3)nc3c2oc2ccccc23)CC1`, the inhibition is -0.35% (inactive).

As to `CCOC(=O)C1CCN(c2nc(-c3ccccc3)nc3c2oc2ccccc23)CC1`, the inhibition is 41.7% (inactive).

For `CCC(C)[C@H](Nc1nc(-c2ccccc2)nc2c1oc1ccccc12)C(=O)O` (stereo partly drawn), the inhibition was 51.5% (inactive).

As to `O=C(O)CSc1nc(-c2ccccc2)nc2c1oc1ccccc12`, the inhibition is 28.6% (inactive).

For the compound `CCc1nc(N[C@H](C(=O)O)C(C)C)c2oc3ccccc3c2n1`, the inhibition was 3.02% (inactive).

For the compound `Cc1nc(SCC(=O)O)c2oc3ccccc3c2n1`, the inhibition is 1.07% (inactive).

Values taken from PubChem BioAssay AID1619 (SRMLSC, 2009).
